Assay [1] can be described thus: qHTS assay to identify small molecule agonists of the sonic hedgehog signaling (Shh) pathway (AID 1259368). Also: nearly all actives have a fitted effect of over 15% in size. Also: potency is read from the fitted curve at half-maximal effect. In a few lines:
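3T3Gli1-Luc (NIH/3T3 clone, stable Gli1-Luc); 4 hr pre-incubation, then cpd in DMSO 24 hr, 37 C/5% CO2; luciferase reagent 30 min RT; luminescence.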
Background: Quantitative high-throughput screening tests each substance at several concentrations.

Assay [2] in a line: qHTS assay to identify small molecule antagonists of the sonic hedgehog signaling (Shh) pathway (AID 1259369). Also: nearly all actives have a fitted effect of over 45% in size. Also: potency is read from the fitted curve at half-maximal effect. In a few lines:
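3T3Gli1-Luc, conditioned-medium-stimulated, 24hr cpd, 37C/5% CO2; Gli1-driven firefly Luc luminescence after 30min RT with luciferase reagent. Cells plated 4hr before cpd.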

Assay [3] in a line: qHTS assay to identify small molecule agonists of the androgen receptor (AR) signaling pathway in the presence of an antagonist - cell viability counter screen (AID 1259379; active = well fitted curve in the direction sought with a large enough effect in the repeat runs; an effect the other way counts as inactive or inconclusive;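 also: MDA-kb2 human breast cancer cells carrying an MMTV luciferase reporter; series mostly up to about 92 µM; nearly all actives have a fitted effect of over 25% in size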). In a few lines: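 Cells: MDA-kb2 (MMTV-luc, AR and GR elements), 3,000/well, 5 hr settle. Added: nilutamide 3.0uM final, then compounds (15 conc.). Incubation: 16 hr, 37C, no CO2. Read-out: CellTiter-Fluor, 1 hr, fluorescence.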

Assay [4] is described as follows: qHTS assay to identify small molecule agonists of the estrogen receptor beta (ER-beta) signaling pathway - cell viability counter screen (AID 1259380; active = well fitted curve in the direction sought with a large enough effect in the repeat runs; an effect the other way counts as inactive or inconclusive; also: nearly all actives have a fitted effect of over 30% in size; also: potency is read from the fitted curve at half-maximal effect). Summed up: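 HEK293T ER-beta-UAS-bla; 2% CS-FBS; 6 hr pre-plate, 16 hr cpd at 37C/5% CO2; LiveBLAzer read first, then CellTiter-Glo 30 min RT, luminescence.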
Assay [5] is described as follows: qHTS assay to identify small molecule antagonists of the estrogen receptor beta (ER-beta) signaling pathway - cell viability counter screen (AID 1259382; active = well fitted curve in the direction sought with a large enough effect in the repeat runs; an effect the other way counts as inactive or inconclusive; also: series mostly up to about 92 µM; nearly all actives have a fitted effect of over 55% in size). Summed up:
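Cells: ER-beta-UAS-bla HEK293T, 2,000/well, 2% CS-FBS, 6 hr settle. Cpd + E2 (1nM final), 16 hr, 37C/5% CO2. Bla FRET substrate 2 hr RT, then CellTiter-Glo 30 min RT, luminescence.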

For assay [6], the target named is Estrogen receptor (Homo sapiens) (UniProt P03372). Description: qHTS assay to identify small molecule agonists of the estrogen receptor alpha (ER-alpha) signaling pathway in the presence of an antagonist (AID 1259383). Also: top concentration of the series differs between compounds; nearly all actives have a fitted effect of over 15% in size. In a few lines:
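VM7Luc4E2, endog. ER-alpha + 4×ERE-luc; charcoal-stripped FBS, phenol red-free, 5 d; 24hr plating; +10.0nM ICI-182,780 (final); cpds 15 conc, 22hr, 37C/5% CO2; ONE-Glo luminescence.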

Assay [7] concerns the target Estrogen receptor beta (Homo sapiens) (UniProt Q92731). Description: qHTS assay to identify small molecule antagonists of the estrogen receptor beta (ER-beta) signaling pathway (AID 1259378; active = well fitted inhibition curve with a large enough effect in the signal ratio in the repeat runs, not every such curve was filed as active; the % refers to the signal ratio). In a few lines:
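ER-beta-UAS-bla HEK293T cells in 2% charcoal-stripped FBS medium treated with compound plus 1nM final 17-beta-estradiol for 16 hr at 37C. Beta-lactamase reporter read by FRET substrate fluorescence after 2 hours at room temperature.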

Assay [8] deals with Androgen receptor (Homo sapiens) (UniProt P10275). As to the kind of experiment: qHTS assay to identify small molecule agonists of the androgen receptor (AR) signaling pathway in the presence of an antagonist (AID 1259381). Also: nearly all actives have a fitted effect of over 15% in size. Also: potency is read from the fitted curve at half-maximal effect. In a few lines:
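MDA-kb2 cells, 3,000/well, rested 5hr at 37C/0% CO2 → nilutamide 3.0uM final or buffer → compounds, 15 conc. → 16hr at 37C → ONE-Glo, 30min RT → luminescence.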

Assay [9] can be described thus: qHTS assay to identify small molecule agonists or antagonists of the thyroid stimulating hormone receptor (TSHR) signaling pathway - wild type cell line counter screen (AID 1259384). In a few lines: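 Wild-type Hek293 cells, 800/well, 18 h at 37C, then compound with Ro20-1724 for 30 min RT. cAMP by HTRF (cAMP-d2/anti-cAMP cryptate), 1 h RT, fluorescence read. 15 concentrations, triplicates.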

The target in assay [10] is Estrogen receptor beta (Homo sapiens) (UniProt Q92731). As to the kind of experiment: qHTS assay to identify small molecule agonists of the estrogen receptor beta (ER-beta) signaling pathway (AID 1259377; active = well fitted activation curve with a large enough effect in the signal ratio in the repeat runs, not every such curve was filed as active; the % refers to the signal ratio). In a few lines: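 Ratiometric beta-lactamase FRET read-out came after 2 h substrate loading at room temperature. It followed 16 h compound treatment at 37C of GripTite HEK293T cells carrying a UAS-bla reporter, plated in 2% charcoal-stripped FBS medium.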

Each structure is given as a SMILES string. Results filed as inconclusive are left out. Activity calls are given as the source filed them. Unless noted, calls follow the shape of the full dose curve.

Sequence of Estrogen receptor (Homo sapiens) (P03372 whole entry, looked up): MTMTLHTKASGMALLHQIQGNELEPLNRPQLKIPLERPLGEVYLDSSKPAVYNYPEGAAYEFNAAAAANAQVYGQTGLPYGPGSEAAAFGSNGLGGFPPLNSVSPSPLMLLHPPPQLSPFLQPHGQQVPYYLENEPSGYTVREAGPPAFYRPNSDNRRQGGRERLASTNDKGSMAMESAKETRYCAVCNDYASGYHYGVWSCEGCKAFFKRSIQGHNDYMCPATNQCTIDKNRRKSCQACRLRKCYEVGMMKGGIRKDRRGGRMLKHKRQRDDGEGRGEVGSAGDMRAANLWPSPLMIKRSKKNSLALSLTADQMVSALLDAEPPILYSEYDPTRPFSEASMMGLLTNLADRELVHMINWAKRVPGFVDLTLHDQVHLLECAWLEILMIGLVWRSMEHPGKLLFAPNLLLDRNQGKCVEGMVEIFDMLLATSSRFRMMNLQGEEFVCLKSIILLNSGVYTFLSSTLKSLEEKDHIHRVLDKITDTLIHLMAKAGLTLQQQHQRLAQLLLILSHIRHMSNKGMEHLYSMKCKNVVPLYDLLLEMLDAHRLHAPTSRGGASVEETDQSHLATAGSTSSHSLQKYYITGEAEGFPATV
Sequence of Estrogen receptor beta (Homo sapiens) (Q92731 whole entry, looked up): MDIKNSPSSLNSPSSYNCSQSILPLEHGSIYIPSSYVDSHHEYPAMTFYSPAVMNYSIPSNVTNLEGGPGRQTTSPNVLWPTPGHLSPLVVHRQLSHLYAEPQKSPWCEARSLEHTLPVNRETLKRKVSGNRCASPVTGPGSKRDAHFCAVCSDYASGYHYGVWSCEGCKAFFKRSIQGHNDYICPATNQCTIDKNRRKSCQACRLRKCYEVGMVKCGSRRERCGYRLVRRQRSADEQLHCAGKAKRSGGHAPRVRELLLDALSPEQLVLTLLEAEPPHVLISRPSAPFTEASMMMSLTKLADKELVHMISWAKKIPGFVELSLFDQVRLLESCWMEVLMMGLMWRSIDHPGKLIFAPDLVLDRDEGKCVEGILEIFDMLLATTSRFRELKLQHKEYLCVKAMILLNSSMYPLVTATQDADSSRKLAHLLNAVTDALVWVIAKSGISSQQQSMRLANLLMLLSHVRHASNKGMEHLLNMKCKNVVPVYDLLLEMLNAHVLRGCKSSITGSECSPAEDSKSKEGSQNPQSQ
Sequence of Androgen receptor (Homo sapiens) (P10275 whole entry, looked up): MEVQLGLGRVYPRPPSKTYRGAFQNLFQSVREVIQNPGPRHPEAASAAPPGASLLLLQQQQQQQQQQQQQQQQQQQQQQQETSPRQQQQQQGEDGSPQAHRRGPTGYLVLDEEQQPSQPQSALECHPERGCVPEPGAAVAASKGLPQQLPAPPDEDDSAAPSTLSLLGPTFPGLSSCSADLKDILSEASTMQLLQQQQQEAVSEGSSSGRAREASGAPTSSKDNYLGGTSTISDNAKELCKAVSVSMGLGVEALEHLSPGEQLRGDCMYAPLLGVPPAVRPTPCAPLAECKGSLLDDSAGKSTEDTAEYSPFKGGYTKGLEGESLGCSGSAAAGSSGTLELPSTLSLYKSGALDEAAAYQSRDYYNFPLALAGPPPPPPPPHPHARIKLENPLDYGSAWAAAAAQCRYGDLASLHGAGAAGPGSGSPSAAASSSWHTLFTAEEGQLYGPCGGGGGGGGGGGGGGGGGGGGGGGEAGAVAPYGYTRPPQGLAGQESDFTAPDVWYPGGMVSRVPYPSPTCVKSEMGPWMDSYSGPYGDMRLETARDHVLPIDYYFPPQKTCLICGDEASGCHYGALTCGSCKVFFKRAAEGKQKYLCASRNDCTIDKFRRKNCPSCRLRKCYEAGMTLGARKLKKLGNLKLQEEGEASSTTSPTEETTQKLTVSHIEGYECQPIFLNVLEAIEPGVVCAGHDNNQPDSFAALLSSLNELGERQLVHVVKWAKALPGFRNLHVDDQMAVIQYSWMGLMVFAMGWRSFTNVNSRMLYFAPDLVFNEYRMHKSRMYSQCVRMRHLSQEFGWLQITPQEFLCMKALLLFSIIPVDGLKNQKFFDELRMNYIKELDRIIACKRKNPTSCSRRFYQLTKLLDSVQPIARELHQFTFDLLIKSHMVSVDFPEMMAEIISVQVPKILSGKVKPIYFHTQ

With `CC/C=C\CCCCO`, the Potency result in [1], in assay [2], in assay [3], in assay [4], in assay [5] and in assay [6] was “inactive” in each case.

On to `COc1cc(CCC(C)=O)ccc1O`, for which the Potency entry in assay [1], in [2], in assay [7], in assay [3], in assay [4] and in assay [8] was “inactive” each time. Moreover, in assay [5], the Potency result is “inactive”. Besides, the result in assay [9] was inactive.

For the molecule `NC1CCN(c2cccc(Cl)n2)CC1`, the Potency entry in assay [1], in assay [7], in assay [3], in [4], in assay [8] and in assay [5] was “inactive” in each case. Besides, the Potency in assay [2] is 1330 nM (active).

On to `OC/C=C/c1ccccc1`, for which the Potency entry in [1], in assay [2], in assay [7], in assay [3], in assay [4] and in assay [5] was “inactive” each time.

With `CCCCNc1ccccc1`, the Potency entry in [1], in [2], in assay [3], in [4], in assay [8] and in assay [5] was “inactive” throughout. Besides, the Potency result in assay [6] is “inactive”. For the same molecule, in assay [9], the molecule was called inactive.

For `COc1cc(C(=O)N2CCOCC2)cc(OC)c1OC`, the Potency entry in assay [1], in [2], in assay [7], in [3], in assay [4] and in [5] was “inactive” each time.

Take `C1C2OC2C2C1C1CC2C2OC12` (stereo unspecified): the Potency result in assay [1], in assay [2], in [3], in assay [4] and in assay [5] was “inactive” in each case.

Take `O=C(O)c1ccccc1S`: the Potency result in assay [1], in assay [2], in assay [7], in [3], in assay [4] and in assay [5] was “inactive” each time. The Potency entry in assay [6] was “inactive”. Besides, in assay [9], the outcome was inactive.

`Cc1ncc(CSSCc2cnc(C)c(O)c2CO)c(CO)c1O`: the Potency entry in assay [1], in assay [2], in assay [3], in assay [4], in [8] and in [5] was “inactive” each time. Also, the Potency entry in assay [6] is “inactive”. Also, the molecule was classed as inactive in assay [9].

Turning to `CCCCCCOC(=O)c1ccccc1O`, the Potency entry in assay [1], in assay [2], in assay [7], in [3], in assay [8] and in assay [5] was “inactive” in each case. Further, the Potency entry in assay [6] is “inactive”. The molecule was called inactive in assay [9].

`Cc1cc(C)c(NC(=O)CN(CC(=O)O)CC(=O)O)c(C)c1Br`: the Potency result in assay [1], in [2], in assay [7], in [3], in assay [4] and in [5] was “inactive” in each case.

As for `OCCCCCCO`, the Potency result in [1], in assay [2] and in assay [3] was “inactive” throughout. Further, the Potency in assay [4] is 55100 nM (active).

In the case of `O=C1C(CCS(=O)c2ccccc2)C(=O)N(c2ccccc2)N1c1ccccc1` (stereo unspecified), the Potency result in [1], in [2], in assay [3], in assay [4], in assay [5] and in assay [6] was “inactive” each time.

In the case of `CC(C)CCOC(=O)CC(C)C`, the Potency result in [1], in assay [2], in assay [3], in [4], in assay [5] and in assay [6] was “inactive” in each case.

For `CC(C)c1cccc(C(C)C)c1N`, the Potency result in assay [1], in assay [2], in assay [3], in [4], in [5] and in assay [6] was “inactive” in each case.

For `CCCC(=O)O[C@]1(C(=O)CCl)[C@@H](C)C[C@H]2[C@@H]3CCC4=CC(=O)C=C[C@]4(C)[C@@]3(F)C(=O)C[C@@]21C`, the Potency entry in assay [1], in [2], in assay [3], in [4], in assay [5] and in assay [6] was “inactive” throughout. Further, in assay [8], the Potency is 4.7 nM (active). In addition, the molecule was classed as inactive in assay [9].

With `CSc1nc(NC2CC2)nc(NC(C)(C)C)n1`, the Potency entry in assay [1], in [3], in assay [4] and in [5] was “inactive” each time. Also, in [2], the Potency was 1540 nM (active).

For the molecule `CC(C)=CCC/C(C)=C/C(=O)O`, the Potency result in assay [1], in assay [2], in assay [3], in assay [4], in assay [5] and in assay [6] was “inactive” throughout.

On to `COC(=O)[C@H]1[C@H]2C[C@@H]3c4[nH]c5cc(OC)ccc5c4CCN3C[C@H]2C[C@@H](OC(=O)COc2ccc(OC)cc2)[C@@H]1OC`, for which the Potency result in assay [1], in assay [2], in assay [3] and in [6] was “inactive” throughout. The molecule was called inactive in assay [10] and in assay [9].

On to `CC1=CC(C)C(C=O)C(C)C1` (stereo unspecified), for which the Potency entry in assay [1], in [2], in assay [3], in [4], in assay [5] and in assay [6] was “inactive” in each case. Besides, in assay [9], the molecule was called inactive.

Regarding `COc1ccc(N=[N+]([O-])c2ccc(OC)cc2)cc1`, in [1], the Potency was 121 nM (active). Besides, the Potency entry in assay [2], in [3], in [5] and in assay [6] was “inactive” each time. Also, the molecule was called inactive in [10] and in [9].

For `C1COCCO1`, the Potency result in [1], in [2], in assay [3], in assay [4], in assay [8] and in assay [5] was “inactive” in each case. Besides, in [6], the Potency result was “inactive”.

As to `O=c1[nH]c(=O)n([C@H]2O[C@H](CO)[C@@H](O)[C@@H]2O)cc1/C=C\Br`, the Potency result in assay [1], in [2], in assay [3], in [4], in [8] and in assay [5] was “inactive” each time. In addition, the Potency result in assay [6] was “inactive”.

For the molecule `NCCN1CCNC1=O`, the Potency result in assay [1], in assay [2], in [3], in assay [4], in assay [5] and in assay [6] was “inactive” throughout. The molecule was called inactive in [9].

In the case of `CCCCCCC(=O)OCC`, the Potency result in [1], in assay [2], in [7], in assay [3], in assay [5] and in assay [6] was “inactive” each time. Also, the call in [9] was inactive.

`c1cc(CN2CCCCC2)cc(OCCCNc2nc3ccccc3s2)c1`: the Potency entry in assay [1], in assay [5] and in assay [6] was “inactive” each time. In [2], the Potency is 4730 nM (active). The outcome in assay [10] and in assay [9] was inactive.

(Values after PubChem BioAssay (Tox21).)
